Only some compounds are listed: those with a hit (about 8% of all), similar ones and a draw of the others.
HT1080NT lethal = qHTS for induction of synthetic lethality in tumor cells producing 2HG: qHTS for the HT-1080-NT fibrosarcoma cell line; HT-1080-NT fibrosarcoma viability, CellTiter-Glo ATP luminescence, 48 h; Potency, µM (titrated, usually from 46.1 µM), inactives show at the top dose activity, negative = less viability, actives largely listed as cytotoxic; 360,000 compounds, 1.6% hits; AID 686970, 2013;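 also: NT is the 2HG producing partner of a matched IDH1 knockdown line; 0% = DMSO-treated cells and -100% = media-only wells without cells; nearly all actives have a fitted effect of over 55% in size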
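HT-1080-NT fibrosarcoma cells (2HG-overproducing), 750 cells/well in RPMI with 5% FBS, dosed after 2 h and incubated 48 h at 37C. CellTiter-Glo luminescence normalized to DMSO and no-cell wells; concentration-response curves fitted and classed.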
HT1080 IDH1KD tx = qHTS for induction of synthetic lethality in tumor cells producing 2HG: qHTS for the HT-1080-IDH1KD cell line; HT-1080 IDH1 knockdown viability, ATP luminescence, 48 h; Potency, µM (series often up to 46.1 µM), for the others: top-dose activity, negative = toxicity, hits mostly cytotoxic; 360,000 compounds, 2% hits;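 also: 0% = DMSO wells and -100% = cell-free medium wells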
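% activity derives from luminescence (CellTiter-Glo), normalised to DMSO and no-cell wells. HT-1080-IDH1KD cells, 750/well, had 48 h compound exposure at 37 °C.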
KB-V1 cytotox = qHTS assay for MDR1-selective chemotherapeutics: Primary screen using the drug-selected MDR subline cells KB-V1. KB-V1 MDR cells viability, CellTiter-Glo, 72 h. Potency, µM (doses to about 46.1 µM), hits mostly cytotoxic. 400,000 compounds, 3.4% hits; also: % is scaled to controls: 0 for no effect and ±100 for the full control effect; nearly all actives have a fitted effect of over 60% in size
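Cells of the MDR subline KB-V1 are plated, dosed with compound at multiple concentrations, and incubated 72 h at 37 degrees C; CellTiter-Glo is then added and luminescence read after 10 min.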
SW480 rerep = A quantitative high throughput screen for small molecules that induce DNA re-replication in SW480 colon adenocarcinoma cells; SW480 DNA re-replication, Hoechst DNA content imaging, 48 h; Potency, µM (titrated, usually from 46.1 µM), inactives show at the highest dose re-replication activation, actives largely listed as activators; 340,000 compounds, 1.8% hits; also: % of control where 0% means no effect; nearly all actives have a fitted effect of over 55% in size
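Readout is total intensity of Hoechst-stained nuclei, excited at 405 nm and collected at 500-530 nm. Compound treatment lasted 48 hr at 37 C in 5% CO2 before staining.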
KB-3-1 tox = qHTS assay for MDR1-selective chemotherapeutics: Primary screen using the parental adenocarcinoma cell KB-3-1; KB-3-1 viability, CellTiter-Glo ATP luminescence, 72 h; Potency, µM (titrated, usually from 46.1 µM), actives largely listed as cytotoxic; 400,000 compounds, 1.4% hits; AID 1347075, 2019; also: % is scaled to controls: 0 for no effect and ±100 for the full control effect; nearly all actives have a fitted effect of over 60% in size
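KB-3-1 cells, DMEM (no phenol red) + 10% FBS; compound by pin transfer, 72 h, 37 °C. Readout: CellTiter-Glo luminescence after 10 min. Data normalized, curve-fitted.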
MCF10A rerep = A quantitative high throughput screen for small molecules that induce DNA re-replication in MCF 10a normal breast cells. MCF 10A DNA re-replication, Hoechst nuclear intensity, 48 h. Potency, µM (titrated, usually from 46.1 µM), inactives show at the top dose activity, positive = re-replication, usual class: activators. 350,000 compounds, 2.9% hits. AID 624296, 2012; also: % of control where 0% means no effect; nearly all actives have a fitted effect of over 50% in size
Starred values were filed as active, the others as inactive. Calls follow the shape of the dose curve; as a rule, active = well fitted curve in the direction sought with a large enough effect; inconclusive = small, poorly fitted or top-dose-only effect, or another doubt; inactive = no such curve, though single readings can be large; an effect the other way counts as inactive or inconclusive. Potency is read from the fitted curve at half-maximal effect.

For Cc1cccc(OCC(=O)N2CCN(c3nnc(-c4ccccc4)c4ccccc34)CC2)c1 the results were HT1080NT lethal -4%, HT1080 IDH1KD tx -14%, KB-V1 cytotox inconclusive, SW480 rerep -3%, KB-3-1 tox inactive and MCF10A rerep 3%.
Screening O=C(CCl)N(c1ccccc1)C1CCCCC1 returned HT1080NT lethal 5.2µM*, HT1080 IDH1KD tx 3.3µM*, KB-V1 cytotox inconclusive, SW480 rerep inconclusive, KB-3-1 tox inactive and MCF10A rerep 21%.
For CC1=NN(c2ccc(Br)cc2)C(=O)/C1=C/c1cccs1 the results were HT1080NT lethal inconclusive, HT1080 IDH1KD tx inconclusive, KB-V1 cytotox inactive, SW480 rerep inconclusive, KB-3-1 tox inactive and MCF10A rerep 18µM*.
`CN1CCN(c2cccc(Nc3nn4c(=O)c5ccc(Br)cc5nc4s3)c2)CC1` gave KB-V1 cytotox inactive and KB-3-1 tox inactive.
Screening CN(C)c1ccc(/C=C/c2ccnc3c(Cl)cccc23)cc1 returned KB-V1 cytotox inconclusive and KB-3-1 tox 16µM*.
Screening Cc1ccc(S(=O)(=O)c2nnn3c2nc(NC(C)C)c2sccc23)cc1 returned KB-V1 cytotox inactive and KB-3-1 tox inactive.
Screening O=C(NN=C1C2CC3CC(C2)CC1C3)c1ccccc1O returned HT1080NT lethal -24%, HT1080 IDH1KD tx -22%, KB-V1 cytotox inactive, SW480 rerep 21µM*, KB-3-1 tox inactive and MCF10A rerep 18%.
COc1ccc(OC)c(Nc2ncc3c(n2)CCN(Cc2cc(OC)c(OC)c(OC)c2)C3)c1 was read as KB-V1 cytotox inactive and KB-3-1 tox inactive.
Cc1cccc(OC(C)C(=O)Nc2ccc(N3CCCCC3)cc2)c1 (stereo not given) was read as HT1080NT lethal 11%, HT1080 IDH1KD tx 6%, KB-V1 cytotox inactive, SW480 rerep -4%, KB-3-1 tox inactive and MCF10A rerep 4%.
`CCOC(=O)c1cc(-c2ccccc2)n(CCC(=O)N2CCN(c3ccc(OC)cc3)CC2)c1C` gave HT1080NT lethal -6%, HT1080 IDH1KD tx -9%, KB-V1 cytotox inconclusive, SW480 rerep 4%, KB-3-1 tox inactive and MCF10A rerep 26µM*.
COc1cccc(C(=O)Nc2nc(-c3ccncc3)cs2)c1 was read as HT1080NT lethal 19%, HT1080 IDH1KD tx 17%, KB-V1 cytotox inactive, SW480 rerep -12%, KB-3-1 tox inactive and MCF10A rerep -3%.
`Cc1ccc(S(=O)(=O)NCCCNC(=O)c2ccccc2)cc1` gave HT1080NT lethal 10%, HT1080 IDH1KD tx 2%, KB-V1 cytotox 18µM*, SW480 rerep -4%, KB-3-1 tox inactive and MCF10A rerep -1%.
`CN(C)c1ccc(/C=C/C(=O)c2cccc(Br)c2)cc1` gave HT1080NT lethal -4%, HT1080 IDH1KD tx inconclusive, KB-V1 cytotox inconclusive, SW480 rerep inconclusive, KB-3-1 tox inactive and MCF10A rerep 16µM*.

High-throughput results as filed in PubChem BioAssay.
